Measured values taken from PubChem BioAssay (NCATS).
“And” between values parts separate entries of the source, which are not always exact repeats. Identical values can stand only once. Results filed as inconclusive are left out. The source made the active and inactive calls. Calls come from the whole dose curve; as a rule, active = well fitted curve in the direction sought with a large enough effect; inconclusive = small, poorly fitted or top-dose-only effect, or another doubt; inactive = no such curve, though single readings can be large; an effect the other way counts as inactive or inconclusive.

Tests used:
[1] = target: Cytochrome P450 2D6 (Homo sapiens) (UniProt P10635); test: qHTS Assay for Inhibitors and Substrates of Cytochrome P450 2D6 (AID 891); note: nearly all actives have a fitted effect of over 60% in size; note: potency is the fitted concentration of half-maximal effect
Cytochrome P450 2D6 (Homo sapiens), sequence (P10635 whole entry, looked up): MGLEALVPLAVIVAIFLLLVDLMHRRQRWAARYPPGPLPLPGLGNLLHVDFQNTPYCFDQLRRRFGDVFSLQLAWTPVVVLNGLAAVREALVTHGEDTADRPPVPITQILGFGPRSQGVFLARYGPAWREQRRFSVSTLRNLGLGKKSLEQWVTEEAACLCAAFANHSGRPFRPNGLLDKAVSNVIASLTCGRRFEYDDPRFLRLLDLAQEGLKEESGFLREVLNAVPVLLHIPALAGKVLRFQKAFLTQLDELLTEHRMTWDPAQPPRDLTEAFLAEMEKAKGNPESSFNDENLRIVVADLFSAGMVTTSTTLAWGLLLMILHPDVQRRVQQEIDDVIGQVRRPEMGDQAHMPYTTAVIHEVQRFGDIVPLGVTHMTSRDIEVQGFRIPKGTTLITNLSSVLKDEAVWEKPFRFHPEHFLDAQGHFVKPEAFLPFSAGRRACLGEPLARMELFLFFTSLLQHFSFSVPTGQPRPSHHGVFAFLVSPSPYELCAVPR
Outline: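 Human CYP2D6 (5 nM) with 30 uM Luciferin-ME EGE (at Km) in 100 mM KPO4, compound preincubated 10 min, then NADPH regeneration system for 60 min at room temperature. Luciferin read by luminescence; normalized to 1.43 uM quinidine.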

[2] = target: Glutathione peroxidase 1 (Homo sapiens) (UniProt P07203); test: Primary qHTS Assay for Inhibitors of Recombinant Selenoprotein Glutathione Peroxidase 1 (GPX1) (AID 1845191); conditions: outcome: dose series up to 48.8 µM unless noted; note: nearly all actives have a fitted effect of over 65% in size; for activity, negative = inhibition: % is set by controls: 0 for no effect and ±100 for the full control effect
Glutathione peroxidase 1 (Homo sapiens), sequence (P07203 whole entry, looked up): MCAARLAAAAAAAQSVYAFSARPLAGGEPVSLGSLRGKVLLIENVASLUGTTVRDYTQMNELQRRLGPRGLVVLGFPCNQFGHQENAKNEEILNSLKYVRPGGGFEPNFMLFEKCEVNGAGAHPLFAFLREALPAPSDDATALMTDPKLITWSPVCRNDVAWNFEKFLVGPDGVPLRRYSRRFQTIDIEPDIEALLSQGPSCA
Outline: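 GR-coupled assay: compounds preincubated 30 min at room temperature with GPX1, then reaction started with CHP; final 10 nM GPX1, 1 mM GSH, 0.5 mM CHP, 0.5 mM NADPH, 100 nM GR, 0.01% BSA, pH 7.5 Tris buffer. NADPH fluorescence (340/450 nm) read at 0 and 15 min.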

[3] = Viability counterscreen for antagonist of constitutive androstane receptor (CAR) against the NCATS DSHEA and TCM libraries (AID 1794837);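 note: compound exposure lasted 24 h before viability reading; 0% is about no effect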
Outline: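 Cells: HepG2 line carrying CYP2B6 reporter and hCAR, seeded and attached 5 h. Then pin-transferred test substances plus agonist CITCO at 48 uM final; 24 h incubation; fluorogenic viability reagent, 1 h.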

[4] = Viability counterscreen for agonist of constitutive androstane receptor (CAR) against the NCATS DSHEA and TCM libraries (AID 1794838);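 note: HepG2 cells with CYP2B6 reporter and hCAR plus 0.75 µM PK11195 antagonist; 0% is about no effect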
Outline: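 Cell health was measured as CellTiter-Fluor signal in HepG2-CYP2B6-hCAR cells treated for 24 h with substances alongside the hCAR antagonist PK11195 (0.75 uM final).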

[5] = HepG2 viability counterscreen (readout 2: ATP content) against the NCATS DSHEA and TCM libraries (AID 1794840); note: 0% is about no effect
Outline: (§1)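 Same wells read twice: first fluorescence from cleaved GF-AFC substrate (25 uM final, 30 min, 37C) for live-cell protease, then CellTiter-Glo luminescence after 30 min at room temperature for ATP. HepG2 cells were exposed ~24 h to substances.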

[6] = HepG2 viability counterscreen (readout 1: protease activity) against the NCATS DSHEA and TCM libraries (AID 1794841);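 note: cells exposed to compounds for about 24 h before the protease read; 0% is about no effect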
Outline: as §1

[7] = target: Cytochrome P450 2D6 (Homo sapiens) (UniProt P10635); test: qHTS for inhibitors of CYP2D6 against the NCATS DSHEA and TCM libraries (AID 1919972); note: potency is the fitted concentration of half-maximal effect
Outline: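 Luminescent P450-Glo read-out of CYP2D6 turnover of a luciferin substrate after NADPH-driven reaction of 30-45 min at room temperature. Compounds were first preincubated 15 min with enzyme at titrated concentrations; quinidine was the intraplate control.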

[8] = target: Cytochrome P450 2C19 (Homo sapiens) (UniProt P33261); test: qHTS for inhibitors of CYP2C19 against the NCATS DSHEA and TCM libraries (AID 1919974);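 note: luminescence from luciferin released by CYP2C19 oxidation of a pro-luciferin substrate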; note: potency is the fitted concentration of half-maximal effect
Cytochrome P450 2C19 (Homo sapiens), sequence (P33261 whole entry, looked up): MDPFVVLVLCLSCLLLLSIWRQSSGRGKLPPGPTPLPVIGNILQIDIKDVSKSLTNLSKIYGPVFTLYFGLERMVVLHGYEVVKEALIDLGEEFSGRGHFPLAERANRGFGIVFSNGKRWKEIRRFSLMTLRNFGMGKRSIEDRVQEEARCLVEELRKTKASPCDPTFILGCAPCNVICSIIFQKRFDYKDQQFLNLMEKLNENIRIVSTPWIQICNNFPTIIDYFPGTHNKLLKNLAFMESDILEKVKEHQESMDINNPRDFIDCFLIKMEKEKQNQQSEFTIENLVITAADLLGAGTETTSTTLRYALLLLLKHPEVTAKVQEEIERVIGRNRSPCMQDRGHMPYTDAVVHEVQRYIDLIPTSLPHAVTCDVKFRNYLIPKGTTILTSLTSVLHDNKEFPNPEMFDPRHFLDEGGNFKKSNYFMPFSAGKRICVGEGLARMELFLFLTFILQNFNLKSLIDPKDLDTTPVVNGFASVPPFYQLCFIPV
Outline: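 Luminescent P450-Glo format: compounds preincubated 15 min with enzyme and luciferin substrate, reaction run 30-45 min after NADPH regeneration solution. Intraplate controls: ketoconazole for CYP3A4 and CYP2C19, sulfaphenazole for CYP2C9.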

[9] = KB-3-1 P-gp reporter qHTS against the NCATS DSHEA and TCM libraries (AID 1919975); note: 0% is about no effect
Outline: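 KB-3-1 parental line, 1536-well qHTS: cells seeded, ~4 h attachment, pintool compound addition, ~72 h at 37C, then CellTiter-Glo, 30 min RT, luminescence. Concentration-response format.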

[10] = qHTS Counterscreen for compound interference against the NCATS DSHEA and TCM libraries (AID 1919978); conditions: firefly luciferase detection reagent interference, luminescence;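 note: compounds preincubated with 1 µM D-luciferin or buffer before detection reagent; % of control where 0% means no effect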
Outline: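 Compounds, titrated from 19.5 nM to 39.8 uM final, were pinned onto 1 uM D-luciferin or plain 100 mM potassium phosphate. After 15 min at room temperature, luciferin detection reagent was added for 30 min before the luminescence read.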

[11] = Dual reporter qHTS for agonist of Pregnane X Receptor (hPXR) against the NCATS DSHEA and TCM libraries: Fluorescence readout (AID 1920058); note: 0% is about no effect
Outline: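 hPXR-Luc HepG2 cells, 2000/well in charcoal-stripped serum, attached 5 h, dosed for ~24 h at 37 °C. Fluorescence read is CellTiter-Fluor viability (Ex/Em 405/540 nm); rifampicin positive, tetraoctyl ammonium bromide (92 µM) cytotoxicity controls.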

[12] = target: Nuclear receptor subfamily 1 group I member 2 (Homo sapiens) (UniProt O75469); test: Dual reporter qHTS for agonist of Pregnane X Receptor (hPXR) against the NCATS DSHEA and TCM libraries: Luminescence readout (AID 1920059); note: 0% is about no effect
Nuclear receptor subfamily 1 group I member 2 (Homo sapiens), sequence (O75469 whole entry, looked up): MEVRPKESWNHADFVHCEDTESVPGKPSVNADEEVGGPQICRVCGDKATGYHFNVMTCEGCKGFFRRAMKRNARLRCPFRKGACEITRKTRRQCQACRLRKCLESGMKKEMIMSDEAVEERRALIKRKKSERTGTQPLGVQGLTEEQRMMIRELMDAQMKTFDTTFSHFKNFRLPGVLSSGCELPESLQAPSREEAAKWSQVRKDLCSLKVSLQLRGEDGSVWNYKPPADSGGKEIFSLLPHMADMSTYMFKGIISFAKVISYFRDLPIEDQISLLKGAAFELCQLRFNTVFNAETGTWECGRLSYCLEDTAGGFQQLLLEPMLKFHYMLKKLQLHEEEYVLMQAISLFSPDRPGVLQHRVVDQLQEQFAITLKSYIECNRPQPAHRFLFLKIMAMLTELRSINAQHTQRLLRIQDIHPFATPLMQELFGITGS
Outline: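 hPXR-Luc HepG2 cells, 2000/well in 5% charcoal-stripped FBS medium, attached 5 h, then exposed 24 h at 37C to compounds. Viability by CellTiter-Fluor, then luciferase luminescence with ONE-Glo.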

[13] = Dual reporter qHTS for antagonist of Pregnane X Receptor (hPXR) against the NCATS DSHEA and TCM libraries: Fluorescence Readout (AID 1920061); note: 0% is about no effect
Outline: (§2)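 HepG2 hPXR-Luc, 2000 cells/well, charcoal-stripped FBS medium; 5 h attach; RIF 2 uM final; 24 h 37C/5% CO2; CellTiter-Fluor 1 h, fluor 405/540; ONE-Glo 30 min RT, lum.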

[14] = target: Cytochrome P450 1A2 (Homo sapiens) (UniProt P05177); test: qHTS for inhibitors of CYPIA2 against the NCATS DSHEA and TCM libraries (AID 1919976); note: potency is the fitted concentration of half-maximal effect
Cytochrome P450 1A2 (Homo sapiens), sequence (P05177 whole entry, looked up): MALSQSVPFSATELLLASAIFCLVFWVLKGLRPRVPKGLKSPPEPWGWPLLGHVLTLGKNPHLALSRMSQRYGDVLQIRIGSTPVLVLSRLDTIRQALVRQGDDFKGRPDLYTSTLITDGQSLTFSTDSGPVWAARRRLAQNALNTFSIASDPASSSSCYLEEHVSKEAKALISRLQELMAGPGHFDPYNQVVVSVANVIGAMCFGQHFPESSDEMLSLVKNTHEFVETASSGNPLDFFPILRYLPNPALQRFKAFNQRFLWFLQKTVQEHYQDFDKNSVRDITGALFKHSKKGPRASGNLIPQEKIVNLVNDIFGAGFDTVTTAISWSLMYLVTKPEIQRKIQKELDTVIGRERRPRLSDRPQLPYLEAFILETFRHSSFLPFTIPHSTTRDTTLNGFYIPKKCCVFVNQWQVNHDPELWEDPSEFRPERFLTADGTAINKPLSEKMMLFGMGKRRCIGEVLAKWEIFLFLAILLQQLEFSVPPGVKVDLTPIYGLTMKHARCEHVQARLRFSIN
Outline: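 Human CYP1A2 with pro-luciferin substrate (typically 100 mM KPO4), 15 min preincubation with compound, then 1x NADPH regeneration for 30-45 min at room temperature in the dark. Luciferin quantified by luciferase luminescence; furafylline intraplate control.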

[15] = target: Nuclear receptor subfamily 1 group I member 2 (Homo sapiens) (UniProt O75469); test: Dual reporter qHTS for antagonist of Pregnane X Receptor (hPXR) against the NCATS DSHEA and TCM libraries: Luminescence Readout (AID 1920060);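 note: HepG2 cells carrying hPXR luciferase reporter stimulated with rifampicin at 2 µM; 0% is about no effect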
Outline: as §2

[16] = target: Luciferin 4-monooxygenase (Photinus pyralis) (UniProt P08659); test: Biochemical firefly luciferase enzyme assay for NPC (AID 624030);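 note: purified P. pyralis luciferase at 10 nM with luciferin and ATP substrate; 0% = DMSO and -100% = full luciferase inhibition by PTC124 control; nearly all actives have a fitted effect of over 70% in size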
Luciferin 4-monooxygenase (Photinus pyralis), sequence (P08659 whole entry, looked up): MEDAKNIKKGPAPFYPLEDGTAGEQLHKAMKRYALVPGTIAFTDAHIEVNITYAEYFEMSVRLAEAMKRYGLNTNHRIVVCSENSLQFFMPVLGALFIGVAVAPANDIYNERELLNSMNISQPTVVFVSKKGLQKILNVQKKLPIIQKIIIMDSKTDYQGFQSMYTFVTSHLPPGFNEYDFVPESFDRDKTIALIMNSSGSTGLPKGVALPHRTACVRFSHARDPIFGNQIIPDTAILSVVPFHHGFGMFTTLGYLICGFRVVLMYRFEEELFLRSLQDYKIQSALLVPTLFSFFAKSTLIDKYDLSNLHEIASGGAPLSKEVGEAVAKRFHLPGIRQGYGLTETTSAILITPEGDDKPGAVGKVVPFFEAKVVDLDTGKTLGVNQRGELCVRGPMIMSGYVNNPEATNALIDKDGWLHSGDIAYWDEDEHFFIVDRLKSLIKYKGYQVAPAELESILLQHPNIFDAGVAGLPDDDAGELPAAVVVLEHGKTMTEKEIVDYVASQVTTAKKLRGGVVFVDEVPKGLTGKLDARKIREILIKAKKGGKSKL
Outline: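 Purified P. pyralis luciferase at 10 nM in 50 mM Tris Acetate (final), luminescence read within 5 minutes of enzyme addition to compounds. Activity normalised to PTC124 versus DMSO; concentration-response curves classed by r2, magnitude and activity.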

[17] = target: Phospholipid hydroperoxide glutathione peroxidase GPX4 (Homo sapiens) (UniProt P36969); test: Primary qHTS Assay for Inhibitors of Recombinant Selenoprotein Glutathione Peroxidase 4 (GPX4) (AID 1845192); conditions: outcome: dose series up to 50 µM unless noted; note: nearly all actives have a fitted effect of over 65% in size
Phospholipid hydroperoxide glutathione peroxidase GPX4 (Homo sapiens), sequence (P36969 whole entry, looked up): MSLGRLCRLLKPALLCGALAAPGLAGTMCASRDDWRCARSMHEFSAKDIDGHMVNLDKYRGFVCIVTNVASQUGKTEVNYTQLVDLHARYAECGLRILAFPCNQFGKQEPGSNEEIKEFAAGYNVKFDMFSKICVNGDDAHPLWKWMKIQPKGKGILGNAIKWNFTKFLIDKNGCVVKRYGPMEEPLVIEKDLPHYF
Outline: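 GR-coupled assay: recombinant GPX4 preincubated 30 min with compound at room temperature; final 200 nM GPX4, 1 mM GSH, 0.5 mM cumene hydroperoxide, 0.5 mM NADPH, 100 nM GR, 0.01% BSA, pH 7.5 Tris. NADPH fluorescence (340/450 nm) read at 0 and 15 min.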

[18] = qHTS profiling for inhibitors of Plasmodium falciparum proliferation (AID 504749);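 note: 0% = DMSO vehicle and full inhibition = artemisinin control; nearly all actives have a fitted effect of over 60% in size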; conditions: P. falciparum in erythrocytes, SYBR Green DNA, 72 h, at 12.8 µM (top of the series)
Outline: (§3)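 P. falciparum-infected erythrocytes (0.3% parasitemia, 2.5% hematocrit) incubated with compound 72 h at 37 C, 5% CO2. Parasite DNA detected by SYBR Green after lysis, overnight at room temperature; normalised to 0.29 uM artemisinin and DMSO.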

CP191 = test: as above; conditions: P. falciparum in erythrocytes, SYBR Green DNA, 72 h; series mostly up to 12.8 µM
Outline: as §3

PC49 = test: as above; conditions: P. falciparum in erythrocytes, SYBR Green DNA, 72 h; series mostly up to 12.8 µM
Outline: as §3

CN(C)Cc1ccccc1-c1cc(NCc2cccs2)ncn1
active: Potency [1] 2 µM

COc1ccccc1-c1nc(N(C)C)c2ccccc2n1
active: Potency [1] 3.16 µM

COc1ccccc1-c1nccc(NCc2ccccc2)n1
active: Potency [1] 3.98 µM

COc1ccccc1CNc1ncnc2ccc(-c3ccoc3)cc12
active: Potency [1] 3.16 µM

CN1CCN(c2ncc3nc(-c4cccc(C#N)c4)c(=O)n(C[C@H]4CCCO4)c3n2)CC1
inactive: Potency [1]

COc1cc2c(cc1OC)C1Cc3ccc(OC)c(OC)c3CN1CC2 (configuration not stated)
inactive: outcome [2]

C=C(NC(=O)C(=C)NC(=O)c1csc(C2=NC3c4csc(n4)C4NC(=O)c5csc(n5)C(C(C)(O)C(C)O)NC(=O)C5CSC(=N5)C(=CC)NC(=O)C(C(C)O)NC(=O)c5csc(n5)C3(CC2)NC(=O)C(C)NC(=O)C(=C)NC(=O)C(C)NC(=O)C(C(C)CC)NC2C=Cc3c(C(C)O)cc(nc3C2O)C(=O)OC4C)n1)C(N)=O (configuration not stated)
inactive: outcome [2]

O=C(/C=C/c1ccc(O)c(O)c1)OC(Cc1ccc(O)c(O)c1)C(=O)O (configuration not stated)
active: Potency [8] 3.55 µM
inactive: outcome [3] | outcome [4] | outcome [5] | outcome [6] | Potency [7] | outcome [9] | max response [10] -4.37% | outcome [11] | outcome [12] | outcome [13]

O=c1cc(-c2ccc(O)cc2)oc2cc(O[C@H]3OC(CO)C(O)C(O)C3O)cc(O)c12 (some centres not stated)
inactive: outcome [3] | outcome [4] | outcome [5] | outcome [6] | Potency [7] | Potency [8] | outcome [9] | Potency [14] | max response [10] -0.179% | outcome [11] | outcome [12] | outcome [15] | outcome [13]

CC12CC[C@@H]3c4ccc(OS(=O)(=O)O)cc4CC[C@H]3C1CCC2=O (some centres not stated)
inactive: outcome [16] | outcome [2] | outcome [17]

CC(C)(S)[C@H](N)C(=O)O
inactive: outcome [2] inactive [at 4.49 µM] | outcome [17] inactive [at 4.52 µM]

CC1(C)SC2C(NC(=O)Cc3ccccc3)C(=O)N2C1C(=O)O (configuration not stated)
inactive: outcome [2] | outcome [17]

COC(=O)C1=CO[C@@H](C)[C@H]2CN3CCc4c([nH]c5ccccc45)[C@@H]3C[C@H]12
active: Potency [1] 2 nM and 7.9 nM | Potency [7] 0.0398 µM | Potency [14] 3.55 µM
inactive: outcome [3] | outcome [4] | outcome [5] | outcome [6] | outcome [9] | max response [10] -2.56% | outcome [11] | outcome [15] | outcome [13]

COc1ccc2ccc(=O)oc2c1
active: Potency [14] 14.1 µM
inactive: outcome [3] | outcome [4] | outcome [5] | outcome [6] | Potency [7] | Potency [8] | outcome [9] | max response [10] 3.31% | outcome [11] | outcome [12] | outcome [15] | outcome [13]

Oc1ccc2c(c1)OCC1(O)Cc3cc(O)c(O)cc3C21 (configuration not stated)
inactive: outcome [2]

CN(C)CC/C=C1\c2ccccc2CSc2ccccc21
inactive: outcome [16] | outcome [2] | outcome [17] | activity, negative = inhibition ([18]; parasite line A) 4.44% | activity, negative = inhibition ([18]; parasite line B) 2.26% | Potency (CP191) | Potency (PC49)

O=c1ccc2ccc(O)cc2o1
inactive: outcome [3] | outcome [5] | outcome [6] | Potency [7] | outcome [9] | Potency [14] | max response [10] 2.6% | outcome [11] | outcome [12] | outcome [15] | outcome [13]
